# The source made the active and inactive calls.
# Key:
# Albumin (Bos taurus) = Albumin (Bos taurus) (UniProt P02769); test: bovine serum albumin binders on microarray, profiling panel, artefact control for SMM control protein annotation, biochemical, small-molecule microarray, Alexa647 label, 635/667 nm fluorescence (AID 1118); conditions: BSA-A647 binding, fluorescence 635 nm, higher = more signal;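 further: score merges 667 nm emission intensity and signal-to-noise per printed compound spot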
# [1] = small-molecule microarray binders of probe aXIP, primary screen, biochemical, NeuroSMM set, 635/667 nm fluorescence (AID 1119); conditions: higher = more signal, called active from +8 up or from −8 down;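 further: probe is the protein aXip251-270 applied at 1 µg/mL to compound-printed slides; binding of probe to printed compounds measured as 667 nm fluorescence plus signal to noise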
# [2] = small-molecule binders of probe aNOTCH3, primary screen, biochemical, small-molecule microarray, 635/667 nm fluorescence (AID 1120); conditions: higher = more signal;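 further: probe is a biotin-tagged antibody raised against NOTCH3 rather than NOTCH3 protein; score merges spot fluorescence near 667 nm with spot signal to noise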
# [3] = small-molecule binders of probe aNOTCH2, primary screen, biochemical, small-molecule microarray, 635/667 nm fluorescence (AID 1121); conditions: higher = more signal;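 further: score merges feature fluorescence read at 667 nm with its signal to noise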
# [4] = molecular target: Carbonic anhydrase 2 (Homo sapiens) (UniProt P00918); test: CAII small-molecule binders, profiling panel, biochemical, small-molecule microarray, Alexa647-labelled CAII (AID 1122); conditions: CAII-A647 binding fluorescence, higher = more signal
# [5] = COS7 lysate on small-molecule microarray, probe aHis, 635 nm (AID 1123); conditions: COS7 cell lysate, fluorescence, higher = more signal;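 further: z-score combines 667nm fluorescence intensity with signal-to-noise per printed compound spot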
# [6] = compound binding in COS7 lysate, probe aLAP1, primary screen, cell lysate, small-molecule microarray (AID 1124); conditions: probe aLAP1, fluorescence, higher = more signal;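 further: lysate comes from COS7 cells expressing LAP1 and is applied at 0.3 µg/mL; score merges spot fluorescence near 667 nm with signal-to-noise over triplicate slides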
# Sam68 (KHDRBS1) = test: Sam68 small-molecule binders, primary screen, biochemical, small-molecule microarray, 635 nm fluorescence (AID 1125); conditions: small-molecule microarray binding, higher = more signal;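 further: score merges 667 nm channel intensity with signal to noise over triplicate slides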
# [7] = test system: Chordin-like protein 2 (CHRDL2); test: CHRDL2 small-molecule binders, primary screen, biochemical, small-molecule microarray, 635 nm fluorescence (AID 1126); conditions: small-molecule microarray binding, fluorescence 635 nm; higher = more signal;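 further: printed compound slides probed with Chrdl2 protein at 4 µg/mL for 1 h at 4 C; score merges 667 nm emission intensity with signal to noise over three replicate slides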
# [8] = molecular target: Concanavalin-A (Canavalia ensiformis) (UniProt P02866); test: ConA small-molecule binders, primary screen, artefact control for SMM control protein annotation, biochemical, small-molecule microarray, Alexa647 label, 635 nm (AID 1127); conditions: ConA-A647 binding fluorescence, higher = more signal;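 further: z combines 667 nm emission intensity with signal-to-noise across three replicate slides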
# Concanavalin-A (Canavalia ensiformis), sequence (P02866 whole entry, looked up): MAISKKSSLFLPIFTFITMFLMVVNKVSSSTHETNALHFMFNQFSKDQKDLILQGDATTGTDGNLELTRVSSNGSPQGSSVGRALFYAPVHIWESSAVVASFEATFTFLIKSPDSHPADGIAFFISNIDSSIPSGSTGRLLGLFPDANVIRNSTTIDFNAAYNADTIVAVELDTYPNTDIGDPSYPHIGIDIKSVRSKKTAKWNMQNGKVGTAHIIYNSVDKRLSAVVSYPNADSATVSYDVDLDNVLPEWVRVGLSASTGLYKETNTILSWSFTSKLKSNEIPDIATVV
# [9] = anti-His antibody binders, primary screen, artefact control for SMM control protein annotation, biochemical, small-molecule microarray, 635 nm fluorescence (AID 1128); conditions: anti-His Alexa647 antibody binding, higher = more signal;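 further: score merges feature fluorescence with signal-to-noise for each printed compound spot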
# [10] = test system: Human papillomavirus type 1a E7 protein (residues 1-88); test: HPV1a E7 small-molecule binders, primary screen, biochemical, small-molecule microarray, residues 1-88, 635 nm (AID 1129); conditions: small-molecule microarray binding, fluorescence 635 nm; higher = more signal
# [11] = molecular target: Focal adhesion kinase 1 (Homo sapiens) (UniProt Q05397); test: small-molecule microarray binders of FAK, primary screen, biochemical, 635/667 nm fluorescence, BSA, DTT (AID 1130); conditions: PTK2 binding, 635 nm fluorescence, higher = more signal;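 further: composite of spot emission at 667 nm and signal to noise over triplicate slides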
# Focal adhesion kinase 1 (Homo sapiens), sequence (Q05397 whole entry, looked up): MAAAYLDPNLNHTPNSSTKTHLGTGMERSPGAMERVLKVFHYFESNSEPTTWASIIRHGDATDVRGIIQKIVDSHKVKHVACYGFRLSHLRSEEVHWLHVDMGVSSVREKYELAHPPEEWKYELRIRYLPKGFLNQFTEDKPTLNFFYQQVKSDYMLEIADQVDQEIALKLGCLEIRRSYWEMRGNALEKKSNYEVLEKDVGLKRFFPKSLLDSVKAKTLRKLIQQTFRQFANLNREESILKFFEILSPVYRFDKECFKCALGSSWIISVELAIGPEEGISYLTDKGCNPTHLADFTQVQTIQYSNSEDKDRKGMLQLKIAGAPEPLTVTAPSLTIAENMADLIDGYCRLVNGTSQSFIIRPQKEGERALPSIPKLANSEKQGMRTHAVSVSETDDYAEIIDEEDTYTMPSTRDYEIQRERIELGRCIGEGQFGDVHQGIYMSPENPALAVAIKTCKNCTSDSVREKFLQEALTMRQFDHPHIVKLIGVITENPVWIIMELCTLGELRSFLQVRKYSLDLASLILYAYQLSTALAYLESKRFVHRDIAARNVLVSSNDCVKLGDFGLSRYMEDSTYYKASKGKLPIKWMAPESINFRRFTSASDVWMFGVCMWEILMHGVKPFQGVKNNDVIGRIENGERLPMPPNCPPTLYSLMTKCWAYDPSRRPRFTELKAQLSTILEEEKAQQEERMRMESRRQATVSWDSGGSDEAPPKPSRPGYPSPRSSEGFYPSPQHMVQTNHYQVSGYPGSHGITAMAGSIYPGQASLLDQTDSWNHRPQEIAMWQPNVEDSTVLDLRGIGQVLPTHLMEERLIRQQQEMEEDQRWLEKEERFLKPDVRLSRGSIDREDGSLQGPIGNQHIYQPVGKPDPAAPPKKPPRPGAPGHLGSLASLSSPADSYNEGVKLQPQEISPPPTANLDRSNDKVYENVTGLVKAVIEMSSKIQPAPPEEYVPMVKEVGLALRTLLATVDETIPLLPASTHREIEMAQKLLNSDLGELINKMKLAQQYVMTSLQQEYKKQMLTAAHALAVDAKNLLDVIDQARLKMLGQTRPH
# [12] = test system: Fibrinogen (Alexa647-labelled); test: fibrinogen binders on compound microarrays, profiling panel, artefact control for SMM control-protein annotation, biochemical, small-molecule microarray, 635/667 nm fluorescence (AID 1131); conditions: fibrinogen-A647 binding fluorescence, higher = more signal;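 further: z-score merges 667 nm fluorescence with per-spot signal-to-noise over triplicate slides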
# [13] = molecular target: Follistatin (Homo sapiens) (UniProt P19883); test: follistatin binders on small-molecule microarrays, primary screen, biochemical, small-molecule microarray, 635/667 nm fluorescence (AID 1132); conditions: FST binding, 635 nm fluorescence, higher = more signal
# Follistatin (Homo sapiens), sequence (P19883 whole entry, looked up): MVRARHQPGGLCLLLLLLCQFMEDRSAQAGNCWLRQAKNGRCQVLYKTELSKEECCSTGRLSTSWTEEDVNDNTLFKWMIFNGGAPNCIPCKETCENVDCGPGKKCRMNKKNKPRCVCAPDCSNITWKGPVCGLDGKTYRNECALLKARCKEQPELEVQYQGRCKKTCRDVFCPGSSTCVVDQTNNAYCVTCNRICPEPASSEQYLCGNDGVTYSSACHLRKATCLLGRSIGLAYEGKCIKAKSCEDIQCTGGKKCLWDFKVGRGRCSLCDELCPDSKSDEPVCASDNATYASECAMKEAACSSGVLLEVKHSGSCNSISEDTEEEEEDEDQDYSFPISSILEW
# [14] = molecular target: Fibroblast growth factor 2 (Homo sapiens) (UniProt P09038); test: FGF2 binders on small-molecule microarrays, primary screen, biochemical, small-molecule microarray, 635/667 nm fluorescence (AID 1133); conditions: small-molecule microarray binding, FGF2, fluorescence 635/667; higher = more signal
# Fibroblast growth factor 2 (Homo sapiens), sequence (P09038 whole entry, looked up): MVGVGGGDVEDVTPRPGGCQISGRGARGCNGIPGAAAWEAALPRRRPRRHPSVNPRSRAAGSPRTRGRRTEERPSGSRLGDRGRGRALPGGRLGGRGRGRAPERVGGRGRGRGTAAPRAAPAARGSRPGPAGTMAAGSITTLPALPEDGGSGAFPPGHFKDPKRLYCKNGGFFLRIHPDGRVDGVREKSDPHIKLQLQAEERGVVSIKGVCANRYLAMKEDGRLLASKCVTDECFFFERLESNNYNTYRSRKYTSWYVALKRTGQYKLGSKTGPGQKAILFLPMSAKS
# [15] = mitochondrial membrane potential change in A549 cells, profiling panel, cell-based, JC-1 fluorescence, basal, 24 h, 100 nL (AID 1138); conditions: higher = more signal;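 further: A549 lung adenocarcinoma cells under basal conditions with no added stimulus; test concentration not given here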
# Lefty1 = Lefty1 binders on small-molecule microarrays, primary screen, biochemical, small-molecule microarray, 635/667 nm fluorescence (AID 1139); conditions: small-molecule microarray binding, fluorescence 635/667; higher = more signal
# [16] = test system: wheat germ agglutinin (Triticum aestivum), Alexa647-labelled; test: wheat germ agglutinin binders on compound microarrays, profiling panel, artefact control for SMM control-protein annotation, biochemical, small-molecule microarray, 635/667 nm fluorescence (AID 1140); conditions: WGA-A647 binding, 635 nm fluorescence, higher = more signal;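 further: score merges 667 nm feature emission with signal to noise over triplicate slides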
# [17] = molecular target: Luciferin 4-monooxygenase (Photinus pyralis) (UniProt P08659); test: firefly luciferase enzyme inhibitors, primary screen, biochemical, luminescence, purified enzyme, 2006 set (AID 1141); conditions: SteadyGlo luminescence, 30 min, higher = more signal, called active from +8 up or from −8 down;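 further: cell-free assay with purified firefly luciferase at 100 ng per well in PBS; test concentration not given here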
# Luciferin 4-monooxygenase (Photinus pyralis), sequence (P08659 whole entry, looked up): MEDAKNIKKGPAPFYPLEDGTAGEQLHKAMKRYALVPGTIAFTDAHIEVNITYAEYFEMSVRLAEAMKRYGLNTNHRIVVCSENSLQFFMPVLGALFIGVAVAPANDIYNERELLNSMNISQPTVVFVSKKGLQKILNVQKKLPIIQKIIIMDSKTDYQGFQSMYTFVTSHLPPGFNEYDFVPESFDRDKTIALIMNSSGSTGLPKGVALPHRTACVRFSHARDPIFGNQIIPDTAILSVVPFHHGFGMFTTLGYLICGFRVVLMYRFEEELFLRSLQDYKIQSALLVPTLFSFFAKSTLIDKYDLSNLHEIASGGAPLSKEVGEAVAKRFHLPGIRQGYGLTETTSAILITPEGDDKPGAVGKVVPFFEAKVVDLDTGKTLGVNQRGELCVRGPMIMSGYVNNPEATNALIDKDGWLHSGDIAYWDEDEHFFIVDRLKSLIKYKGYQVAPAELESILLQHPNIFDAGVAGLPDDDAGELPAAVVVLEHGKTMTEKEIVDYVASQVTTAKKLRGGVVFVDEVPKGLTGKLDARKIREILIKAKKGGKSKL
# Albumin (Bos taurus), sequence (P02769 whole entry, looked up): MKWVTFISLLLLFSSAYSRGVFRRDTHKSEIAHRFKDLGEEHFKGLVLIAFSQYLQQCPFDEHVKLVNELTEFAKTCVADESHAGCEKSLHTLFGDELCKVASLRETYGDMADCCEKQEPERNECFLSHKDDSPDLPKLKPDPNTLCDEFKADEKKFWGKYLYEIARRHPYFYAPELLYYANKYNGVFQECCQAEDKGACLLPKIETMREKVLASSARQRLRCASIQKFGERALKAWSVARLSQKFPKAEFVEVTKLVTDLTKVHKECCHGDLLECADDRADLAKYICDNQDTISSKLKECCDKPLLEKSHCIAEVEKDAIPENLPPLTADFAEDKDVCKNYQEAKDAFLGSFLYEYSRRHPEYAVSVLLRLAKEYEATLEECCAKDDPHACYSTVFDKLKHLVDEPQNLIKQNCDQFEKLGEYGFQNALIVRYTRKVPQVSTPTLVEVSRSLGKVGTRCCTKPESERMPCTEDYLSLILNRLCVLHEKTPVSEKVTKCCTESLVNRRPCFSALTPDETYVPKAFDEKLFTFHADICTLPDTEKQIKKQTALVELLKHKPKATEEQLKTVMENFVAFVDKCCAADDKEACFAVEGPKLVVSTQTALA
Compound,composite z-score (Albumin (Bos taurus)),composite Z-score [1],composite z-score [2],composite z-score [3],composite z-score [4],composite z-score [5],composite z-score [6],composite z-score (Sam68 (KHDRBS1)),composite z-score [7],composite z-score [8],composite z-score [9],composite z-score [10],composite z-score [11],composite z-score [12],composite z-score [13],composite z-score [14],z-score [15],composite z-score (Lefty1),composite z-score [16],z-score [17]
O=C1O[C@H](c2ccccc2)[C@H](c2ccccc2)N2[C@H]1[C@@H](C(=O)NC[C@H](O)c1ccccc1)[C@]1(C(=O)Nc3ccccc31)[C@H]2c1ccc(O)cc1,0.626,-0.35 (inactive),-0.0328,-0.0629,0.66,1.19,0.463,0.959,1.23,1.01,0.885,0.973,0.223,0.141,1.22,1.71,-0.236,0.947,0.39,0.363 (inactive)
OCC1C=C(/C=C/c2ccccc2)CN1Cc1ccccc1Br (stereo not given),0.718,0.466 (inactive),0.0694,-0.0877,0.287,0.672,-0.0831,1.01,0.402,0.94,1.5,0.278,-0.18,0.891,1.29,1.39,0.426,1.51,0.94,-1.05 (inactive)
COc1cc2c(cc1O)C=[N+](Cc1cc3c(cc1Br)OCO3)CC2,-0.71,-0.402 (inactive),-0.185,-0.126,0.844,0.0478,0.27,-0.54,-0.139,-1.27,-0.954,-1.07,-0.626,-2.07,-0.174,-0.659,-0.784,-0.553,0.248,0.807 (inactive)
CN1C(=O)C2C=CC(C(O)c3ccc(F)cc3)N(N(c3ccccc3)c3ccccc3)C2C1=O (stereo not given),0.698,2.43 (inactive),0.206,0.0264,0.506,2.82,0.0833,-0.0714,-0.69,0.324,0.202,0.619,0.0202,-1.13,0.605,-0.615,0.351,-0.128,0.296,0.0492 (inactive)
O=C1C2C=CC(C(O)C=Cc3ccc([N+](=O)[O-])cc3)N(n3cnnc3)C2C(=O)N1Cc1ccccc1 (stereo not given),0.235,0.263 (inactive),0.177,0.02,0.66,1.38,1.04,1.19,0.682,0.876,1.88,1.06,0.376,0.699,1.16,-0.0745,-0.772,-0.0293,0.941,0.872 (inactive)
CO[C@H]1O[C@H](CO)[C@@H](OC(=O)Nc2ccccc2)[C@@H]2OC(=O)[C@@H](Cc3ccc4ccccc4c3)C/C=C/C[C@H](Cc3ccc4ccccc4c3)C(=O)O[C@@H]12,0.615,1.08 (inactive),-0.0371,-0.146,0.324,1.38,0.313,1.21,0.34,0.983,0.79,1.2,1.12,0.768,0.935,0.477,0.461,0.698,0.807,-1.97 (inactive)
CCCCN1CC=CC23O[C@@H]4/C=C\CCCOC(=O)C4[C@H]2C(=O)N(CCCCCO)[C@@H]3C1=O (stereo not given in full),-1.09,0.414 (inactive),-0.326,-0.192,0.754,-0.494,0.85,-1.12,-0.722,-1.22,0.688,-1.02,1.31,-0.918,-0.803,-0.573,0.897,-1.12,-0.595,0.686 (inactive)
C=C(CCCC)C(=O)CC[C@H](OC(=O)c1cccnc1)c1ccc(OCCO)cc1,0.0514,0.197 (inactive),-0.0076,-0.14,0.72,-0.0099,0.022,0.567,0.191,-0.421,0.631,0.474,0.819,0.0895,0.131,0.476,1.15,-0.205,0.955,-1.91 (inactive)
CC(C)=CCCC(C)=CC(O)C1C=CC2C(=O)N(c3ccccc3)C(=O)C2N1Nc1ccc(C(C)C)cc1 (stereo not given),0.792,0.415 (inactive),0.282,0.0683,0.465,2.32,-0.519,1.23,-1.01,1.09,0.491,1.22,0.526,0.998,1.12,-0.373,0.0344,0.262,1.03,0.43 (inactive)
COCCOC(=O)N1C(=O)[C@@]2(c3ccccc31)[C@H](c1ccc(OCCO)cc1)N1[C@H](c3ccccc3)[C@H](c3ccccc3)OC(=O)[C@H]1[C@@H]2C(=O)N1CCc2cc(OC)c(OC)cc2C1,0.642,0.158 (inactive),0.273,-0.0021,0.641,2.4,1.43,1.28,0.584,1.16,2.41,1.2,0.85,0.958,1.3,1.38,-0.0272,1.35,1.17,-0.603 (inactive)
COC(=O)[C@@]1(Cc2ccc(OC)cc2)[C@H]2c3cc(C(=O)N(C)C)n(Cc4ccc(C(F)(F)F)nc4)c3C[C@H]2CN1C(=O)c1ccccc1,0.92,3.72 (inactive),0.17,0.183,0.752,2.11,0.017,-0.354,0.181,-0.0962,0.598,0.846,1.2,0.843,-0.0313,-0.49,0.549,-0.501,0.833,0.678 (inactive)

# Reference: PubChem BioAssay
